Calls of active or inactive are those of the source. Cut-off read from the data, not from the text of the source, unless noted: active = inhibition above about 28%; inactive = the rest.
Assays:
[1] = target: Nuclear receptor coactivator 3 (Homo sapiens) (UniProt Q9Y6Q9); assay: NCOA3 GAL4-fusion reporter inhibition – cell-based, luminescence, quadruplicate, confirmation (AID 588792;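 active = mean inhibition over 43.08%, the solvent-only control mean plus 3 SD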;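 note: 0% = DMSO treated cells and 100% = gossypol at 36 µM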); conditions: HEK293 GAL4-SRC3 luciferase reporter, at 3.6 µM, stronger effect = higher value
Sequence of Nuclear receptor coactivator 3 (Homo sapiens) (Q9Y6Q9 whole entry, looked up, the tested form may be a part): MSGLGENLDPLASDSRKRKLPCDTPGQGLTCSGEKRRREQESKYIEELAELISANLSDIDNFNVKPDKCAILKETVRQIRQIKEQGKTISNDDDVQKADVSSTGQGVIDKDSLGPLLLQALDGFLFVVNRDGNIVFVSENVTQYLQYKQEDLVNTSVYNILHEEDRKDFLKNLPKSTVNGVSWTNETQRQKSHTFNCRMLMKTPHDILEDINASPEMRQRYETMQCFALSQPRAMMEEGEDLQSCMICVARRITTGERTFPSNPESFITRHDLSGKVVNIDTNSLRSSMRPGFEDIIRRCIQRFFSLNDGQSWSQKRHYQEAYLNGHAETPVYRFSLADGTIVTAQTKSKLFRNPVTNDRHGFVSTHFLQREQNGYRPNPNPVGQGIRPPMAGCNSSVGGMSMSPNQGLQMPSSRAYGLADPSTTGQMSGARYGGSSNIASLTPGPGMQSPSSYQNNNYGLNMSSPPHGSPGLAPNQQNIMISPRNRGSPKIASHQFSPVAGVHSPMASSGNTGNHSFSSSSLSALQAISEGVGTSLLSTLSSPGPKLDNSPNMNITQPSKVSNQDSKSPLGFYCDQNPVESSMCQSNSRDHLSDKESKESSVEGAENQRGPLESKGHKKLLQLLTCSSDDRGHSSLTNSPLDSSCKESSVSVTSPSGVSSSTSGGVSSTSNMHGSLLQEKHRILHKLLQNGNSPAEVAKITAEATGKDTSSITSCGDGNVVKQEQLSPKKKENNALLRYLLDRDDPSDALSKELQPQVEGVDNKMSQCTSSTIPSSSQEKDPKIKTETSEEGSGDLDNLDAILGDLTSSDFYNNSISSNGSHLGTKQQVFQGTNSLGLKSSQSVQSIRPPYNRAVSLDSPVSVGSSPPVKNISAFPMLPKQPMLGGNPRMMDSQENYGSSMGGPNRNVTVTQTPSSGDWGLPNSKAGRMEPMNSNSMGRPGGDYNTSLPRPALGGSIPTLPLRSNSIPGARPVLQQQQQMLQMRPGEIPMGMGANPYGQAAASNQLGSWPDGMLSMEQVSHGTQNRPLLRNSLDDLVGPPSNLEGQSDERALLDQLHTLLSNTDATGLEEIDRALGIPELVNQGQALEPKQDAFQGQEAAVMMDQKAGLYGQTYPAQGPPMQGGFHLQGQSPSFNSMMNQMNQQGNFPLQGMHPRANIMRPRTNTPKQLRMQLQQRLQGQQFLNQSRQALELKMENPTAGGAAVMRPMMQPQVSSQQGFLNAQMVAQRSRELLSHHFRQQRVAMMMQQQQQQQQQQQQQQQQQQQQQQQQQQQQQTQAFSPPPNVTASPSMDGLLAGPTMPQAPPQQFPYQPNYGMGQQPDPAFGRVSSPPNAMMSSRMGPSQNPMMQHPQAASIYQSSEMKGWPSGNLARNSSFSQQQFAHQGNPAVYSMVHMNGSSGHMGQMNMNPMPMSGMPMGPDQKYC

[2] = system: transactivating tegument protein VP16 (Human herpesvirus 1), Gal4-VP16 luciferase reporter; assay: repression of VP16-driven luciferase reporter – cell-based, luminescence, high throughput, counter-screen for SRC3 inhibitor project (AID 588794; in the data active = inhibition above about 30%); conditions: mammalian cells, at 3.6 µM, stronger effect = higher value
[3] = target: Nuclear receptor coactivator 1 (Homo sapiens) (UniProt Q15788); assay: NCOA1 GAL4-fusion reporter inhibition – cell-based, luminescence, quadruplicate, confirmation (AID 588820;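 active = mean inhibition above 46.68%, the untreated control wells mean plus 3 SD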;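 note: 0% = DMSO wells and 100% = gossypol 36 µM treated wells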); conditions: HEK293 GAL4-SRC1 luciferase reporter, at 3.6 µM, stronger effect = higher value
Sequence of Nuclear receptor coactivator 1 (Homo sapiens) (Q15788 whole entry, looked up, the tested form may be a part): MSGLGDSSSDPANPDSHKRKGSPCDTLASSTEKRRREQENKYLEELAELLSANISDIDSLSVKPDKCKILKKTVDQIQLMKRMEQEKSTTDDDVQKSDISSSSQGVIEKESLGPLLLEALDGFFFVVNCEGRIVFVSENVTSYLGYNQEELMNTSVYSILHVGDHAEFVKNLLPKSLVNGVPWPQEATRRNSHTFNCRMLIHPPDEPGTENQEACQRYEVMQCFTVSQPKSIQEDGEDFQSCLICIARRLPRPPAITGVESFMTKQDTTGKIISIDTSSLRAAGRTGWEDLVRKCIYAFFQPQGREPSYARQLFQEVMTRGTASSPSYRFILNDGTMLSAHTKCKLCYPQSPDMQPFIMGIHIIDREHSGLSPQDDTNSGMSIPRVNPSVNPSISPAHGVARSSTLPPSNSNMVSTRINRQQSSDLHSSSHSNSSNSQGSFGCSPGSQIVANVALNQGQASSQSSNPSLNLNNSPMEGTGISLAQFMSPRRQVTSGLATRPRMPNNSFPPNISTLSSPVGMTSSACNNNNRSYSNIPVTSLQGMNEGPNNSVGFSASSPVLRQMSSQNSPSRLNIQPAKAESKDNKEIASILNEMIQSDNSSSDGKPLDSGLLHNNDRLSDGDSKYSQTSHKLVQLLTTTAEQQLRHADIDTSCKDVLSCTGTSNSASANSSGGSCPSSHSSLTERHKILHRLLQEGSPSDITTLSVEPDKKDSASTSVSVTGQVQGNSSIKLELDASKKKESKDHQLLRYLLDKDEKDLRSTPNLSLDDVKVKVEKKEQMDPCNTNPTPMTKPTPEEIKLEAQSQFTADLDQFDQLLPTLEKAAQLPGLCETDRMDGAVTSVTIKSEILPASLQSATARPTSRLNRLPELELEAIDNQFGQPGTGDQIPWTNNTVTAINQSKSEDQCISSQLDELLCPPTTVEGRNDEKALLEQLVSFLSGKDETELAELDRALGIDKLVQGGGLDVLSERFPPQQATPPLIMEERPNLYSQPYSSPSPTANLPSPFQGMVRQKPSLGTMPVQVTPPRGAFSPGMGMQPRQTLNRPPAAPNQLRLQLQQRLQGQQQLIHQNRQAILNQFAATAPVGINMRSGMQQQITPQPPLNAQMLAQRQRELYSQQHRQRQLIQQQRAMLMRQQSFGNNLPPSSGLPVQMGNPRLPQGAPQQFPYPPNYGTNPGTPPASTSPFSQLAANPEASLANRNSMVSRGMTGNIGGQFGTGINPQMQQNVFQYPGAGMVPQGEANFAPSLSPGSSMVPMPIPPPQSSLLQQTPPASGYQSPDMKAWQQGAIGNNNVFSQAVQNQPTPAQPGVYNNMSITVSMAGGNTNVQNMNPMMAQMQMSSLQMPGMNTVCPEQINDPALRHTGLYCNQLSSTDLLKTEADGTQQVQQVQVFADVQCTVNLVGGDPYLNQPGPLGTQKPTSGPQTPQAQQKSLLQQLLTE

[4] = repression of VP16-driven luciferase reporter – cell-based, luminescence, high throughput, counter-screen for SRC1 inhibitor project (AID 588824; in the data active = inhibition above about 25%); conditions: cell-based VP16 transactivation luciferase luminescence; at 3.6 µM; stronger effect = higher value
[5] = StAR promoter reporter inhibitors, counter-screen for LRH-1 inverse agonist project, cell-based, luminescence, high throughput (AID 651611); conditions: StAR promoter luciferase reporter counterscreen, at 3.6 µM, stronger effect = higher value
[6] = target: Nuclear receptor subfamily 5 group A member 2 (Homo sapiens) (UniProt O00482); assay: NR5A2 activity suppression in reporter cells – cell-based, luminescence, confirmation (AID 651613; in the data active = inhibition above about 42%;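 note: HEK293T cells co-transfected with LRH-1 and StAR promoter luciferase reporter; 0% = vehicle wells and 100% = parental cells lacking receptor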); conditions: cell-based LRH-1 luciferase reporter, inverse agonism; at 3.6 µM; stronger effect = higher value
Sequence of Nuclear receptor subfamily 5 group A member 2 (Homo sapiens) (O00482 whole entry, looked up): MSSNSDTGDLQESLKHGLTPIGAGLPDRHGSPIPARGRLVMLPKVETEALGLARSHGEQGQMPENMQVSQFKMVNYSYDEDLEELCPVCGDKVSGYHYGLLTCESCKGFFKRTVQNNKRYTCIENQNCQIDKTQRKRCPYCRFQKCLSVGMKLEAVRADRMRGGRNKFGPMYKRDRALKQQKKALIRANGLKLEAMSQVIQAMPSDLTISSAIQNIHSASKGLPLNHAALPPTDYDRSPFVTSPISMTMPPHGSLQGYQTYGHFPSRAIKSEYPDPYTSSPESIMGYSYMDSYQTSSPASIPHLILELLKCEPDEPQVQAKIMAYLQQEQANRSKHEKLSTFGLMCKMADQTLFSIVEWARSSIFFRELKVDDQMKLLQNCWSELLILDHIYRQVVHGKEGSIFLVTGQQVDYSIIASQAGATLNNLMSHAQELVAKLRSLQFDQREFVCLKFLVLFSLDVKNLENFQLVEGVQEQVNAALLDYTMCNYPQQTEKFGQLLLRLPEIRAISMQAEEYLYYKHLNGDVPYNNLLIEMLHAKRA

[7] = target: Steroidogenic factor 1 (Homo sapiens) (UniProt Q13285); assay: inverse agonism at SF1 nuclear receptor – cell-based, luminescence, high throughput, counter-screen for LRH-1 inverse agonist project (AID 651614; in the data active = inhibition above about 44%;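 note: cells cotransfected with StAR promoter reporter and SF1 expression vector; 0% = vehicle on cells with receptor and 100% = vehicle on cells lacking receptor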); conditions: cell-based SF1 luciferase reporter, at 3.6 µM, stronger effect = higher value
Sequence of Steroidogenic factor 1 (Homo sapiens) (Q13285 whole entry, looked up, the tested form may be a part): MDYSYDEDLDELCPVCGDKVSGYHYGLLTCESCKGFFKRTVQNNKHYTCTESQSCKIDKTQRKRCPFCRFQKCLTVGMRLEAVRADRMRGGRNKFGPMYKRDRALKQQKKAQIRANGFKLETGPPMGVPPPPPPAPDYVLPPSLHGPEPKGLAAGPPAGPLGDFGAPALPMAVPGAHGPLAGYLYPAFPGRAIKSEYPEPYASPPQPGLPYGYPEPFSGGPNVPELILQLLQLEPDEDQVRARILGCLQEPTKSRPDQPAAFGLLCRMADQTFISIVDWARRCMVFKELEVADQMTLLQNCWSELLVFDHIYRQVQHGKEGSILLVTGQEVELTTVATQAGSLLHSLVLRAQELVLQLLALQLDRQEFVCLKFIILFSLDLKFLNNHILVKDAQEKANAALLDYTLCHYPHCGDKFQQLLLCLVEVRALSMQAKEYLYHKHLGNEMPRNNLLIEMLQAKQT

[8] = compounds suppressing VP16-driven luciferase signal – cell-based, luminescence, high throughput, counter-screen for LRH-1 inverse agonist project (AID 651615; in the data active = inhibition above about 33%); conditions: Gal4-VP16 luciferase reporter cells, at 3.6 µM, stronger effect = higher value

Measured: inhibition

COc1ccc2[nH]c3c(C)c4ccncc4c(C)c3c2c1
active: [2] 53.7% | [4] 52.5% | [5] 60.9% | [6] 67.1% | [7] 68.7% | [8] 72.1%
inactive: [1] -29% | [3] 24.4%

CN(Cc1cnc2nc(N)nc(N)c2n1)c1ccc(C(=O)NC(CCC(=O)O)C(=O)O)cc1C(F)(F)F (stereo unspecified)
active: [1] 60.4% | [3] 51.9% | [5] 79.6% | [6] 56.4% | [7] 49.1%
inactive: [2] 7.16% | [4] 5.94% | [8] 21.3%

COc1ccccc1C(=O)Nc1nc(-c2ccc(S(=O)(=O)N3CCOCC3)cc2)cs1
active: [1] 68% | [2] 82.1% | [4] 74.5% | [5] 78.5% | [6] 98.4% | [7] 83.7% | [8] 92.2%
inactive: [3] 41.6%

CCN(CC)c1ccc(/C=C/c2cccc[n+]2C)c(OC)c1
active: [1] 48.1% | [2] 75% | [3] 52.2% | [4] 77.1% | [5] 73.3% | [6] 106% | [7] 91.8% | [8] 85.7%

NC(=S)NN=Cc1nccc2ccccc12
inactive: [2] 26.7% | [4] 20.9% | [8] 20.6%
active: [1] 80% | [3] 58.1% | [5] 74.9% | [6] 89.8% | [7] 79%

c1ccc2cc3c(NCCN4CCOCC4)ccnc3cc2c1
inactive: [1] 22.8% | [3] 38.6%
active: [2] 44.7% | [4] 45.4% | [5] 35.6% | [6] 83.1% | [7] 55.6% | [8] 55.8%

CN(C)c1ccc(/C=C/c2ccc3c4ccccc4ccc3[n+]2-c2ccccc2)cc1
active: [1] 70.9% | [2] 82.3% | [3] 50.2% | [4] 79.4% | [5] 71.9% | [6] 104% | [7] 92.5% | [8] 83%

Cc1cc([N+](=O)[O-])nn1Cc1ccc(C(=O)N/N=C/c2ccc(O)cc2O)cc1
active: [1] 54.5% | [2] 63.4% | [3] 48.5% | [4] 66.9% | [5] 80.8% | [6] 97% | [7] 88.1% | [8] 87.9%

Cc1ccc(-n2c(-c3ccc(Br)cc3)c[n+]3c2CCc2ccc4cccnc4c2-3)cc1
active: [1] 89.4% | [2] 86.1% | [3] 74.8% | [4] 87.5% | [5] 83.8% | [6] 111% | [7] 95.8% | [8] 96.3%

CC(=O)c1cccc(N=c2scc(-c3ccc(S(=O)(=O)N4CCOCC4)cc3)n2CCO)c1
inactive: [1] 21.9% | [3] -14.3%
active: [2] 47.4% | [4] 49.4% | [5] 35.2% | [6] 63.3% | [7] 69.7% | [8] 61.1%

N=c1c2c(n(Cc3ccc(F)cc3)c3c1CCC3)CCCC2
inactive: [1] 27.9% | [3] 13.6%
active: [2] 61.5% | [4] 48% | [5] 41.4% | [6] 101% | [7] 70.9% | [8] 61.2%

O=[N+]([O-])c1ccc(Sc2cccc[n+]2[O-])c2nonc12
active: [1] 98.7% | [2] 95.4% | [3] 91.7% | [4] 93.3% | [5] 98.1% | [6] 111% | [7] 99.2% | [8] 98.9%

CCN1/C(=C/c2ccc3ccccc3[n+]2CC)C=Cc2ccccc21
active: [1] 74% | [2] 86.2% | [3] 55.5% | [4] 84.7% | [5] 78.7% | [6] 110% | [7] 93% | [8] 89.3%

Cc1ccc2ccc3cccnc3c2n1
inactive: [1] -1.81% | [2] 18.9% | [3] 12% | [4] 24.6%
active: [5] 30.6% | [6] 50.2% | [7] 54.5% | [8] 37.3%

CCn1cc(/C=C/c2cc[n+](C)cc2)c2ccccc21
active: [2] 38.4% | [4] 47.3% | [5] 40.5% | [6] 65.9% | [7] 66.8% | [8] 57.1%
inactive: [1] 21.5% | [3] 3.02%

CCCCCCCCCCn1c2c(c(=N)c3c1CCC3)CCC2
active: [1] 85.2% | [2] 89.5% | [3] 57.1% | [4] 89.7% | [5] 82.1% | [6] 108% | [7] 94.5% | [8] 95.2%

Cc1ccc(S(=O)(=O)/N=C2\C=C(Nc3ccc(O)cc3)C(=O)c3ccccc32)cc1
active: [1] 91.8% | [2] 83.1% | [3] 71.1% | [4] 86.3% | [5] 90.3% | [6] 106% | [7] 94.6% | [8] 96%

Source: PubChem BioAssay
